# Results from ChEMBL document CHEMBL4513216, “Probing the Open Global Health Chemical Diversity Library for Multistage-Active Starting Points for Next-Generation Antimalarials” (ACS Infect Dis, 2020).
# The whole screen tested about 69,000 compounds, of which about 8,600 (12%) showed an effect of 50% or more. What follows is part of a selection rich in strong results, with near analogues and random picks from the rest.
# Test system: Plasmodium berghei
# Assay: Screen against P. berghei liver stage (PbLuc), transformed with Luciferase, at 10uM
# Format: functional, HepG2
# Conditions: tested at 10 uM
row,Structure (SMILES),INHIBITION
1,O=C(Cc1ccc2c(c1)OCCCO2)Nc1nnn[nH]1,-5.38%
2,CCC(c1ccc(F)cc1F)N1CCN(CCO)CC1 (stereo not drawn),48.1%
3,COCCNC(=O)C1CN(Cc2ccncc2)Cc2ccnn2C1 (stereo not drawn),89.3%
4,CCOc1cncc(N2CCN(c3ccccc3O)CC2)n1,39.7%
5,Cc1cnn(CC2CN(Cc3nnc(-c4ccccc4)o3)CCO2)c1 (stereo not drawn),-13.3%
6,CC(Nc1nc(-c2ccccc2)nc2c1CCNCC2)c1cccnc1 (stereo not drawn),31.4%
7,CNC(=O)CCS(=O)(=O)Cc1nnnn1-c1ccccc1,31.2%
8,CCCn1ccnc1-c1cccc(NC2CCOC2)c1 (stereo not drawn),33.4%
9,COCCN1CCC2(COCCN(C(=O)Cc3cccs3)C2)C1 (stereo not drawn),-58.7%
10,Cc1nc(CSCCC(=O)NCC(=O)NC(C)C)cs1,29.4%
11,CC(C)COCC(NC(=O)c1cc[nH]n1)c1ccco1 (stereo not drawn),53.8%
12,CN1[C@H](CN2CCCC2)C[C@@H]2CN(Cc3ccoc3)CC[C@@H]21,-14.3%
13,Cc1n[nH]c(C)c1CCC(=O)NCC1(O)CCN(c2ccccn2)C1 (stereo not drawn),3.48%
14,O=C(c1ncccn1)N1C[C@H]2CCC[C@@]2(COCc2cccnc2)C1,45.5%
15,CCCN1CCC2(CC1)CN(C(=O)c1cccnc1)c1ccc(F)cc12,26.7%
16,Cc1nnc(N2CC[C@@]3(O)CCNC[C@H]3C2)c2ccccc12,25.8%
17,CC(C)COc1cncc(N(C)C2CCN(c3ncccn3)CC2)n1,21.2%
18,Cc1cccnc1CNC(=O)CC1C(=O)NCCN1CC(C)(C)C (stereo not drawn),6.29%
19,O=c1oc(-c2ccc(F)cc2)nn1CN1CCCCC1,23.7%
20,Cc1cc(C(N)=O)ccc1NC(=O)N1CCN(c2cccs2)CC1,65.6%
21,COCCCN1CCC(C(=O)c2cc(F)ccc2F)CC1,56.4%
22,Cn1cc(C(=O)N2CCCC(C(=O)CCc3ccccc3)C2)cn1 (stereo not drawn),10.7%
23,CCCn1c(C)c(CC(=O)N(C)CC(=O)OC)c2c1CC(C)(C)CC2=O,4.25%
24,CC(NCC1(N(C)C)CCOCC1)c1ccc(Cl)cc1 (stereo not drawn),-2.025%
25,CCc1ccc(CN2CCN(c3ccc(Cl)nn3)CC2)nc1,-7.94%
26,O=C(C1CCCN(Cc2cccnc2)C1)N1CCc2sccc2C1 (stereo not drawn),55.5%

row,Structure (SMILES),INHIBITION
1,O=C(c1ccc(-n2cnnc2)cc1Cl)N1CCCC2(CCNC2)C1 (stereo not drawn),35.1%
2,CNc1cnc(CC2COCCN(Cc3cccc(C)n3)C2)cn1 (stereo not drawn),3.48%
3,Cc1cncc(CN2C[C@@H](O)[C@H](Oc3ccccc3)C2)c1,51.5%
4,CC(C)c1nc(C2CCCN2CCS(=O)(=O)c2ccccc2)no1 (stereo not drawn),-12.6%
5,COc1ccc(OC)c(C(=O)N2C[C@@H]3CC[C@H]2CN(C)C3)c1,9.56%
6,CC(C)(C)C(=O)NCC(=O)NCCc1nc(C(F)(F)F)cs1,15%
7,NC(=O)CNC(c1ccccc1)c1ccc(OC(F)F)cc1 (stereo not drawn),-11.9%
8,Cc1csc(N2CCN(C(=O)C(C)n3cncn3)CC2)n1 (stereo not drawn),60.5%
9,Cc1ccc(C)c(C(=O)N2CCN(C(=O)Cc3ccccn3)CC2)c1,29.7%
10,Cc1occc1CNC(=O)C1CCN(C(=O)OC(C)(C)C)C1 (stereo not drawn),-2.27%
11,Cc1nnc(NC(=O)NCc2ccoc2)s1,-19.9%
12,Cc1nc(CN(C)C2CCN(Cc3ccc(C(N)=O)cc3)C2)no1 (stereo not drawn),-27.8%
13,COc1nn(C)cc1C(=O)NCC1(O)CCOCC1,15.7%
14,CCn1cnnc1CNC(=O)c1cc(F)ccc1OC,29.7%
15,CS(=O)(=O)NCCNc1ncnc2cccc(F)c12,24.9%
16,Cc1ccc(NCc2ccc(C#N)cc2)c(CN(C)C)c1,86.7%
17,O=S(=O)(C1CC1)N1CCC2(CC1)CC(Oc1cccnc1)CO2 (stereo not drawn),26.7%
18,CC1COCCN1Cc1noc(C(C)(C)C)n1 (stereo not drawn),38.7%
19,CCN1CCC(NC(=O)N(C)Cc2csc3ccccc23)CC1,27.6%
20,Cc1cccc(C(=O)N2C[C@@H]3CC[C@H]2CN(S(=O)(=O)N(C)C)C3)n1,18.2%
21,COc1ccccc1N1CCN(C(=O)c2ccnc(N(C)C)c2)CC1,77.15%
22,COCCN1C[C@@H]2CN(Cc3ccoc3)CCC[C@]2(C(=O)O)C1,-9.02%
23,Cc1ccc(Cl)cc1C(=O)N1CCC2(CC1)c1ccccc1[C@@H](N)[C@@H]2O,80.1%
24,Nc1nc2c(c(NCc3nccs3)n1)CCN(CC1CCCC1)CC2,76.6%
25,CCCN1CCc2nc(SCc3ccccc3)[nH]c(=O)c2C1,17.7%
26,CCn1ccnc1CN1CCCN(C(=O)c2cccn2C)CC1,56.6%

row,Structure (SMILES),INHIBITION
1,O=S(=O)(c1ccc(-c2cnco2)cc1)N1CCC2(CCCNC2)C1 (stereo not drawn),35.7%
2,COC1COC2(CCN(C(=O)c3cocn3)CC2)C1 (stereo not drawn),39.4%
3,OCc1ccc(CN2CCC(n3cc(C4CCCCC4)nn3)CC2)o1,48.8%
4,Cc1cc(C)n(CC2CCCN2C(=O)c2ccc3c(c2)COC3)n1 (stereo not drawn),51.6%
5,COCCN1CCCC2(CCN(Cc3nnc(C4CC4)o3)C2)C1=O (stereo not drawn),51.2%
6,O=C(O)Cn1ccc(=O)c2ccc(Cl)cc21,11.1%
7,Cn1nc2c(cc1=O)CN(Cc1nc3ccccc3c(=O)[nH]1)CC2,9.04%
8,c1c2c(nn1CC1CC1)C(CNC1CCOCC1)OCC2 (stereo not drawn),15.3%
9,CCCc1noc(CNc2cc(C[S+](C)[O-])ccc2Cl)n1 (stereo not drawn),30.9%
10,COCCC(=O)N1C[C@H]2CN(Cc3cccc(C)n3)C(=O)[C@H]2C1,26.6%
11,CN(C)C(=O)c1cccc(Nc2cnn(C)c2)c1,33.5%
12,CN(C)C(=O)N1CC2(CCN(CC3CC3)CC2)c2cc(F)ccc21,-13.4%
13,Cc1nc(N(C)C)nc(NCCc2cnccn2)c1C,27.4%
14,Cn1ncc2c(=O)[nH]c(CN3CCCC3c3cccc(F)c3)nc21 (stereo not drawn),-29.9%
15,CCN1C[C@@H]2CN(C(=O)NCc3ccccc3)CCC[C@]2(C(=O)O)C1,31.4%
16,Cc1c(CCC(=O)N2CCCC2c2ccnc(N(C)C)c2)cnn1C (stereo not drawn),23%
17,COc1ccccc1CC(=O)NC1CCCc2cn[nH]c21 (stereo not drawn),8.31%
18,CCOc1ccc(CN(CC)C(=O)c2ccc(C)[nH]c2=O)cc1OC,20.85%
19,Cc1cnn(CC2CCCN2C(=O)c2csc(-c3nnc[nH]3)n2)c1 (stereo not drawn),-73.2%
20,CC(C)CN1C(=O)CC(N2CCN(c3ccc(F)cc3)CC2)C1=O (stereo not drawn),54%
21,Cc1ccc(C(=O)NC2CCN(Cc3noc(CC(C)C)n3)CC2)s1,71.8%
22,O=S(=O)(NCC1CCN(c2cnccn2)CC1)c1ccc(F)c(Cl)c1,-54.5%
23,NC(=O)C1(CCCc2ccccn2)CCCN(CCO)C1 (stereo not drawn),30.8%
24,O=C(O)[C@@H]1CN(C2CCCC2)C[C@H]1C1CC1,57.9%
25,COc1cc(N2CCC(c3nccn3Cc3ccccc3)CC2)ncn1,11.7%
26,COc1ccc(C(C)NC(=O)C2CCN(S(C)(=O)=O)CC2)cc1C (stereo not drawn),68.1%

row,Structure (SMILES),INHIBITION
1,O=C(CCc1cccs1)N1CCc2[nH]nc(COc3ccccc3)c2C1,36.7%
2,COc1ccc2nnc(CCCC(=O)Nc3nc4c(s3)CCC4)n2n1,38.4%
3,COc1ccc(N2CCN(C(=O)c3cc(=O)c(OC)c[nH]3)CC2)cc1,-13.8%
4,Cc1ccc(CNC(=O)c2cc(CN3CCC(O)CC3)on2)s1,13.7%
5,NC1CCN(c2nccn3c(=O)[nH]nc23)CC1,48.2%
6,O=C(NCC1CCOCC1)[C@@H]1C[C@@H]2[C@@H](CCN2Cc2ccoc2)O1,12.5%
7,NC(=O)N1C[C@H](NC(=O)c2cscn2)[C@@H]2OCCC[C@@H]21,60.2%
8,O=C(c1cccnc1)N1CCOC(Cc2ccccc2Cl)C1 (stereo not drawn),0.55%
9,c1cnc(N2CC[C@@H]3CN(Cc4ccncc4)CCO[C@@H]3C2)nc1,-33%
10,Cc1cc(C(=O)N2C[C@@H]3CCCO[C@@H]3[C@H](N3CCOCC3)C2)c(C)[nH]1,4.02%
11,CC(C)(C)CN1Cc2cc3c(cc2NCCC1=O)OCO3,52.5%
12,Cc1ccc(CCN2CCC(N(C)Cc3noc(C4CC4)n3)C2)cc1 (stereo not drawn),27.9%
13,CCN1Cc2ccccc2CC2(CCN(C(=O)N(C)C)CC2)C1=O,36.5%
14,CCOc1ccccc1-n1c(C2CCC2)n[nH]c1=O,-27.5%
15,CS(=O)(=O)N1C[C@H](C(=O)Nc2cccnc2)[C@@H]2CCO[C@@H]2C1,-7.7%
16,Cc1cc(NC(=O)C(C)Cn2cc(Br)cn2)no1 (stereo not drawn),67.1%
17,CC(=O)N1CCN(C(=O)CN2CCCC2Cn2nc(C)cc2C)CC1 (stereo not drawn),-14.6%
18,O=C(c1ccoc1)N1CCC(O)(C(F)(F)F)CC1,30%
19,CCN1CCCC12CCN(C(=O)c1nccn1C)CC2,-26.5%
20,Cc1nnc(NCc2cccc(OCC3CCCO3)c2)c(C#N)c1C (stereo not drawn),1.74%
21,O=C(C[C@@H]1COC[C@H]2CN(C(=O)c3cccnc3)C[C@@H]12)N1CCCC1,-19.5%
22,O=C1NCC(c2ccc(F)cc2)Cc2[nH]c(CCN3CCCC3)nc21 (stereo not drawn),43.9%
23,Cc1ccc(CN2Cc3ccccc3OC3(CCC(CO)CC3)C2)o1 (stereo not drawn),44.1%
24,CCn1cc(-c2cc(C(F)F)n3nc(CCC(=O)O)nc3n2)cn1,33.7%
25,O=C(NCCS(=O)(=O)N1CCc2ccccc21)c1c(O)cc(F)cc1F,42%
